Results on 38 compounds are retold here after PubChem BioAssay (NCI).

This is part of a sample that, as a whole, favours compounds with a hit. Of some 83,000 tested, about 20% had one in any assay.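 Treatment: one concentration, 48 hours, 96-well format. Scoring: percent growth, with anything below 10 considered active.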 A number with no mark means an inactive call. Calls of active or inactive are those of the source.

This test has as its system SR leukemia. The test is described as follows: NCI-60 one-dose screen, 48 h (100 = growth as untreated, 0 = no growth, -100 = all killed). To be noted: 10 µM unless noted.
In the case of `CN1CCN(Cc2ccc(NC(=O)c3cncc(C#Cc4cnc5ccc(OCC6(C)COC6)nn45)c3)cc2C(F)(F)F)CC1`, the growth is -13.9% (active).
Then `CC(=O)c1cc(C(=O)c2ccc(Br)cc2)n2cc(C)cc(C)c12`, with 77.1%.
Then `COC(=O)C[Se]C(=O)Cc1c(C)n(C(=O)c2ccc(Cl)cc2)c2ccc(OC)cc12`, with 16.4%.
Then `N#Cc1cccc(CN2CCC3=C(C2)C(=O)N(Cc2ccc(Cl)cc2)C2=NCCCN23)c1`, with 27.6%; and `C=CCn1c(SCC(=O)Nc2ccc(C(=O)/C=C/c3ccc(C)cc3)cc2)nnc1-c1c[nH]c2ccccc12`, with 71.7%; and `CCCn1cnc2c(c1=N)C(c1ccc(OC)cc1)c1sc3c(CC)cccc3c1O2` (stereo not drawn), with 8.89% (active).
Regarding `Cc1ccc(-c2cc3nc(C(Cl)Cl)nc(C)n3n2)cc1`, the growth was 113%.
To `CCOC(=O)C(=O)CC(=O)N1C(=S)NC(=O)C1CC(C)C` (stereo not drawn) belongs 112%.
Then `COc1ccc(-c2nc(C(Cl)Cl)nc3cc(-c4ccccc4)nn23)cc1`, with 4.09% (active); and `CNC(=O)c1cc(-c2ccc(NS(=O)(=O)c3ccc(C)cc3)cc2)nc2cccnc12`, with 113%; and `NC(N)=Nc1ccc(Oc2cccc(Nc3ccc(Cl)c(C(F)(F)F)c3)c2)cn1`, with -54.6% (active).
Then `CCN1CCN(Cc2ccc(C(=O)Nc3ccc(C)c(Oc4ccc(-c5[nH]nc6ncnc(N)c56)cc4)c3)cc2C(F)(F)F)CC1`, with 11.3%.
On to `COc1ccc(NC(=O)Nc2ccc3c(ccn3C(=O)c3cccc(F)c3)c2)cc1`, for which the growth was 42.7%.
To `CCn1c(SCC(=O)Nc2cccc(C(=O)/C=C/c3ccccc3Cl)c2)nc2ccccc2c1=O` belongs 52.2%; to `COc1ccc(-c2nn(-c3ccc(S(C)(=O)=O)cc3)cc2/C=N/O)cc1`, 107%.
`NC(N)=Nc1ccc(Oc2ccc(Nc3ccc(Cl)c(C(F)(F)F)c3)cc2)cc1`: the growth is -4.22% (active).
To `COc1ccc(NC(=O)CSc2nnc(-c3ccc4nc(-c5ccc(OC)c(OC)c5)[nH]c4c3)o2)cc1OC` belongs 104%; to `Cc1ccc(-n2c(/C=C3\C(=O)Nc4ccccc43)ccc2CO)cc1`, 46.6%; to `O=C(NNc1nc2cc(F)ccc2n2c(CO)ccc12)c1cnccn1`, 5.16% (active).
Regarding `Nc1ccccc1NC(=O)c1ccc(NC(=O)C/C=C/c2cccnc2)cn1`, the growth is 28.2%.
To `Cn1ccnc1C(=O)/C=C/c1ccc(CNC(=O)c2c(F)c(F)c(F)c(F)c2F)cc1` belongs 12.8%; to `C#C[C@]1(O)CC[C@H]2[C@@H]3CC=C4c5sc(-c6cccc(O)c6)nc5CC[C@]4(C)[C@H]3CC[C@@]21C`, 4.31% (active); to `COc1cc2c(cc1OC)C(Sc1ccc(F)cc1)c1c(nc(N)c(C#N)c1N)O2` (stereo not drawn), 0.989% (active).
Then `N#Cc1cn(Cc2ccc(Cl)cc2Cl)c(C(=O)c2ccc(Br)cc2)c1N`, with 99.5%; and `O=C(O)c1ccc(-n2cc(CNc3cc(F)c(F)c(F)c3)c(-c3cccc(F)c3)n2)cc1`, with 80.4%.
Turning to `CCc1cccc(NC(=O)CNc2cc(S(=O)(=O)N(C)C)cc(C)c2C)c1`, the growth was 83.8%.
To `COc1ccc2c(c1)c(-c1cc(N)n3nc(-c4cn(C)c5ccc(OC)cc45)cc3n1)cn2C` belongs -12.2% (active); to `C=C(C=O)[C@@H]1CC[C@]2(COC(C)=O)CC[C@]3(C)C(CC[C@@H]4[C@@]5(C)CC[C@H](OC(C)=O)C(C)(C)[C@@H]5CC[C@]43C)[C@@H]12` (stereo partly drawn), -25.8% (active); to `COc1ccc(-c2nc3ccc(-c4nnc(SCC(=O)Nc5ccc(C(=O)/C=C/c6ccc(Cl)cc6)cc5)o4)cc3[nH]2)cc1`, 68.2%.
Turning to `COc1ccc(/C=C(\C#N)C(=O)N2c3ccccc3Sc3ccc(SC)cc32)cc1F`, the growth is 121%.
Then `O=C(CNc1nc(-c2cccc([N+](=O)[O-])c2)cs1)Nc1cccc(Cl)c1`, with 94.9%; and `CC1(C)CC[C@]23CC[C@]4(C)[C@H](CC[C@@H]5[C@@]6(C)CCCN(CO)C(C)(C)[C@@H]6CC[C@]54C)[C@H]2[C@H]1OC3`, with 1.43% (active).
To `C=C(C=O)[C@@H]1CC[C@]2(C)[C@H](CC=C3[C@H]4[C@@H](C)[C@H](C)CC[C@]4(C(=O)OC)CC[C@]32C)[C@@]1(C)CCC#N` belongs 0.262% (active); to `CN(C)C(=O)c1cc(-c2ccc3ncnc(NCc4ccccc4)c3c2)cnc1N`, 89.3%.
Then `O=S(=O)(NCCCNc1nccc(-c2[nH]c(-c3ccccc3)nc2-c2ccc(Cl)c(O)c2)n1)c1cccc2ccccc12`, with 17.8%; and `Nc1ccccc1NC(=O)c1ccc(NC(=O)C/C=C/c2cccnc2)cc1`, with 30.7%; and `COc1cc(-c2nc(SCCC(C)C)nc(NNC(=O)c3ccncc3)c2C#N)cc(OC)c1OC`, with 105%.
As for `O=C(NNc1nc2cc(F)c(F)cc2n2cccc12)c1cnccn1`, the growth was 15.3%.
